High-throughput results as filed in PubChem.
HIF-2a inh: inhibitors of HIF-2a | 786-0 RCC cells HIF-2a reporter, luciferase luminescence, overnight | inhibition, % at 18.8 µM | actives 0.72% (n = 360,000);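 active = inhibition of the luminescence signal of 40% or more relative to plate controls, in a single-dose primary screen at 18.75 µM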
TROY NFkB inh: TROY signaling inhibition; inhibition, % at 10 µM; actives 0.98% (n = 360,000); Q293 LMP1-TROYcd NF-kB luciferase reporter, 4 h; AID 1347056;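 active = compounds whose plate-normalised and pattern-corrected inhibition of the luciferase reporter signal at the single screening dose is 50% or more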
TWEAK Fn14 block: blocks TWEAK-Fn14 interaction in a reporter cell assay; TWEAK-stimulated Fn14 reporter cells, luciferase luminescence, 8 h; AID 1159606; actives 2% (n = 360,000); inhibition, % at 10 µM; in the data active = inhibition above about 50%
CF NFkB block: inhibitors of cystic fibrosis induced NF-kB; AID 588850; inhibition, % at 5 µM; KKLEB NF-kB-GFP reporter, PAF-induced, GFP fluorescence overnight; actives 0.86% (n = 360,000);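 active = at least 50% inhibition at 5 µM, scaled per plate between neutral and stimulator controls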;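 note: PAF is a Pseudomonas aeruginosa culture filtrate used as stimulus; plate controls were PAF-stimulated DMSO wells for no effect and unstimulated DMSO wells for full effect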
KKLEB cytotox: CF airway cell cytotoxicity counter-screen | KKLEB CF airway cells viability, ATPlite luminescence, overnight; hits give low values; cells stimulated with P. aeruginosa culture filtrate | activity change (cytotoxicity), % at 5 µM | actives 0.36% (n = 360,000) | AID 602141;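 active = corrected activity change at or below -50% at 5 µM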
Peg3 prom inh: reduces Peg3 promoter-driven luciferase expression in HeLa; HeLa PEG-Prom luciferase reporter, luminescence, overnight; inhibition, % at 20 µM; actives 1.7% (n = 360,000); AID 588405;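 active = inhibition of at least 50% at 20 µM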
CF NFkB inh conf: confirmation of cystic fibrosis induced NF-kB inhibitors; shares compounds with CF NFkB block; KKLEB CF airway cells, PAF-induced NF-kB-GFP fluorescence, overnight; inhibition, % at 5 µM; actives 64% (n = 1,300); in the data active = inhibition above about 40%;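 note: stimulus PAF is a Pseudomonas aeruginosa filtrate and not platelet activating factor; plate controls were DMSO wells with stimulus for no effect and unstimulated DMSO wells for full effect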
Mdm2-MdmX confirm: confirmation of inhibitors of human Mdm2/MdmX interaction, set 2; AID 504601; SaOS-2 split-luciferase Mdm2/MdmX complementation, luminescence; inhibition, % at 8 µM; shares compounds with HIF-2a inh; actives 99% (n = 740);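 active = mean inhibition of the luminescence signal across two replicates at or above 26 percent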
HIF-2a conf: HIF-2a inhibition, single concentration confirmation | shares compounds with HIF-2a inh | 786-0 RCC cells, HIF-2a luciferase reporter luminescence, overnight | inhibition, % at 18.8 µM | actives 56% (n = 1,800) | AID 651580;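 active = mean inhibition across four replicates of at least 40 percent at the single tested concentration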
HIF-1a counter: counter-screen for HIF-2a inhibitors: HIF-1a inhibition in MiaPaCa-2 cells; shares compounds with HIF-2a inh; MiaPaCa-2 HIF-1a luciferase reporter, desferoxamine, overnight; inhibition, % at 18.8 µM; actives 72% (n = 1,800); AID 651589;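 active = mean inhibition of the reporter signal across four replicates at the single tested dose of 50% or more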
* hit, by the source's call; / = not tested or not shown. The list is not random: actives were taken first. Their share in the collection is about 4%.

SMILES | HIF-2a inh | TROY NFkB inh | TWEAK Fn14 block | CF NFkB block | KKLEB cytotox | Peg3 prom inh | CF NFkB inh conf | HIF-2a conf | HIF-1a counter | others
Cc1csc(CNc2ncnc3ccc(-c4ccoc4)cc23)c1 | -2.4 | 53.7* | 89.8* | 71.4* | -19.7 | -21.3 | 83.1* | / | / | Mdm2-MdmX confirm=87.0*
CN(/N=C/C=C/c1ccccc1)C1=NS(=O)(=O)c2ccccc21 | 7.5 | -12.7 | -24.8 | 8.9 | -12.5 | -13.1 | / | / | /
Cc1cccc(N(Cc2cc(=O)[nH]c3ccccc23)C(=O)CCl)c1 | 65.0* | 24.4 | 86.5* | 72.1* | -25.7 | 94.8* | 108.0* | 90.2* | 103.7* | Mdm2-MdmX confirm=102.0*
CCOc1ccc(Nc2ncnc3ccc([N+](=O)[O-])cc23)cc1 | 14.9 | 51.2* | 77.2* | 75.1* | -14.2 | 11.9 | 87.0* | / | / | Mdm2-MdmX confirm=87.0*
C=C1C(=O)O[C@H]2C[C@H]1[C@@H](OC(C)=O)C/C(C)=C/CC/C(C)=C\CC[C@]2(C)O | 94.4* | 42.7 | 86.2* | 77.4* | -16.3 | 89.2* | 65.2* | 96.2* | 105.4*
COc1ccc(C)cc1S(=O)(=O)N1CCC(C(=O)NC2CCCC2)CC1 | 18.6 | 10.6 | 4.3 | 18.3 | -2.0 | 7.0 | / | / | /
Cn1nnnc1Sc1ncnc2scc(-c3cccc(F)c3)c12 | 74.9* | 43.4 | 64.2* | 65.8* | -16.7 | 101.8* | 29.2 | 53.7* | 104.0* | Mdm2-MdmX confirm=103.0*
CCOC(=O)C1=NNC(C(=O)OCC)C1c1ccccc1 (stereo not drawn) | 0.3 | -2.0 | -12.2 | 8.4 | -1.9 | 1.0 | / | / | /
Cc1ccc(NC(=O)Nc2nnc(-c3ccncc3)s2)cc1C | -152.0 | 36.3 | 81.6* | 89.7* | -29.7 | -138.6 | 77.0* | / | /
Cc1ccc(CCC(=O)Nc2ncc(Cc3cccc(Cl)c3Cl)s2)o1 | 31.1 | 27.9 | 17.9 | 52.2* | -32.4 | 31.4 | 78.4* | / | /
Nc1ncnc2c1c(-c1ccc(Oc3ccccc3)cc1)cn2C1CCCC1 | 67.0* | 17.1 | 7.8 | 52.8* | -9.8 | 71.5* | 80.8* | 54.7* | 64.7*
O=c1cc(-c2ccco2)oc2c1ccc1ccccc12 | -9.8 | -47.2 | -26.2 | -54.2 | -9.9 | 6.2 | / | / | /
COc1ccc2cc3c(N)nn(C(=O)Cc4ccccc4OC)c3nc2c1 | 35.9* | 34.5 | 52.4* | 54.5* | -10.3 | 41.9 | 67.9* | 13.5 | 88.6*
COc1ccc(-c2csc3ncnc(N4CCN(S(=O)(=O)c5cccc(Br)c5)CC4)c23)cc1 | 11.7 | -19.6 | 4.4 | 1.0 | 13.6 | 27.2 | / | / | /
C[C@@H]1[C@@H](Sc2ccccc2)CC(=O)O[C@@H]1c1ccc(-c2ccccc2)cc1 | 97.7* | -26.8 | 35.9 | 62.4* | -47.8 | 97.5* | -74.3 | 5.9 | 100.7* | Mdm2-MdmX confirm=102.7*
CN(C)c1ccc(C=C2C=C(c3ccccc3)OC2=O)cc1 | -87.2 | 8.5 | 11.5 | -10.3 | -6.3 | -51.3 | / | / | /
Cc1ccc(C(=O)NCC(=O)OCCCn2c(=O)[nH]c3ccccc32)cc1C | 11.2 | -6.2 | -0.5 | -4.3 | 1.0 | -10.6 | / | / | /
COC(=O)c1cc(-c2cccs2)[nH]n1 | -40.1 | 11.1 | -18.2 | -1.4 | 13.6 | -27.8 | / | / | /
CN(C(=O)c1ccccc1C(=O)OCC(=O)Nc1ccc(S(N)(=O)=O)cc1)c1ccccc1 | 9.4 | 8.6 | 10.3 | 13.8 | 9.6 | 2.6 | / | / | /
O=C(CCn1c(=S)oc2ccccc21)NC1CCCCCC1 | 8.5 | -6.9 | 12.4 | -26.0 | -3.2 | -4.7 | / | / | /
O=C(CNS(=O)(=O)Cc1ccccc1)NCc1ccccc1 | 6.5 | -5.5 | 13.8 | -3.0 | 12.7 | -4.3 | / | / | /
O=C(CCNS(=O)(=O)c1ccccc1)NNC(=O)c1cccc(Cl)c1 | 2.7 | -6.7 | 11.0 | 16.7 | -15.4 | -10.2 | / | / | /
Cc1ccccc1C(=O)N1CCC(C(=O)Nc2sccc2C(N)=O)CC1 | 3.4 | -2.6 | -5.5 | 4.4 | -2.1 | 7.9 | / | / | /
c1csc(-c2nc3ccccn3c2NC2CCCCC2)c1 | -17.9 | -65.5 | 0.8 | 6.3 | 2.5 | -5.4 | / | / | /
O=C(NCc1ccc2c(c1)OCO2)c1nc(S(=O)(=O)Cc2ccccc2F)ncc1Cl | 87.7* | 76.1* | 78.9* | 86.2* | -1.7 | 105.5* | 41.7* | 68.2* | 70.3* | Mdm2-MdmX confirm=102.5*
SMILES | HIF-2a inh | TROY NFkB inh | TWEAK Fn14 block | CF NFkB block | KKLEB cytotox | Peg3 prom inh | CF NFkB inh conf | HIF-2a conf | HIF-1a counter | others
CCO[C@@H]1OC(C(=O)Nc2ccccc2)=C[C@H](c2ccc(Br)cc2)[C@H]1CCCO | 14.0 | -9.4 | -25.8 | -2.3 | 14.3 | 6.3 | / | / | /
CC1(C)COC(/C=C/c2cccc([N+](=O)[O-])c2)=N1 | -35.1 | -27.2 | 35.5 | 51.7* | -14.4 | -28.8 | 38.6 | / | /
Cc1ccc(NC(=O)c2ccc(OCc3c(C)noc3C)cc2)c(C)c1 | -6.8 | 9.4 | 8.0 | -0.1 | -19.9 | -15.6 | / | / | /
CC(C)N=C(NS(=O)(=O)c1ccccc1)C(Cl)(Cl)Cl | 84.0* | 76.9* | 101.1* | 60.0* | -19.1 | 37.7 | 45.3* | 56.6* | 35.4
C=CC(=O)Nc1cccc(Oc2ncnc3[nH]cc(-c4cnc5ccccc5c4)c23)c1 | 13.6 | 52.6* | 65.4* | 87.1* | -3.0 | 42.4 | 79.2* | / | / | Mdm2-MdmX confirm=100.0*
CC(=O)NS(=O)(=O)c1ccc(NC(=O)c2cccc(S(=O)(=O)N3CCc4ccccc43)c2)cc1 | 17.4 | 1.0 | 3.0 | 0.0 | 0.7 | 4.9 | / | / | /
COc1ccc(C(=O)/C=C2/C(=O)Nc3ccccc32)c(OC)c1 | 90.6* | 38.3 | -3.8 | 84.1* | -40.5 | 103.0* | 28.8 | 63.5* | 88.0*
COc1ccc(C(=O)NCC(=O)Nc2ccc(F)cc2)cc1OC | -1.6 | 5.1 | 5.8 | -2.4 | 1.8 | 15.2 | / | / | /
COC(=O)c1ccc2c(c1)C(C)(C)C(/C=C/c1ccccc1O)=[N+]2C | 95.5* | 14.0 | 87.4* | 64.0* | -38.7 | 105.5* | 96.6* | 98.8* | 105.0* | Mdm2-MdmX confirm=103.5*
